# Measurements taken from PubChem BioAssay AID463173 (ICCB-Longwood Screening Facility, Harvard Medical School, 2010).
# The campaign covered roughly 52,000 compounds. About 1,700 (3.3%) were called active. The sample as a whole holds a higher share of actives than the screen did. Values without a mark were called inactive. No stated cut-off is given here; in the data, active means survival mostly below about 52% (no sharp cut-off); inactive means mostly above about 56%.
# System: Wild type
# Experiment: growth inhibition of S. aureus wild type versus tarO mutant, primary screen, teichoic acid synthesis inhibitors, RN4220, OD600 (AID 463173)
# Conditions: S. aureus RN4220 wild type/DeltatarO growth, OD600, 18 h, hits give low values, screened at 18.75 µg/mL (by protocol)
row,Structure (SMILES),survival
1,Cc1ccc(Nc2nc3ccccc3c3nncn23)c(Cl)c1,132%
2,Cc1cc2n(n1)C(c1ccccc1)Nc1ccccc1-2 (stereo unspecified),123%
3,CCc1ccc(CNc2ccc3c(c2)ncn3C(C)(C)C)cc1,-16% (active)
4,Cc1ccc(Sc2ccc(N3CCCC(C(=O)Nc4ccc(F)cc4)C3)nn2)cc1 (stereo unspecified),60%
5,Cc1oc2ccc(O)c(CN(C)Cc3ccccc3)c2c1C(=O)Nc1cccc(C(F)(F)F)c1,10% (active)
6,O=C(CN1C2=NCCN2c2ccccc21)C12CC3CC(CC(C3)C1)C2,98%
7,COc1ccc(CNC(=O)c2ccc(CS(=O)Cc3ccccc3Cl)o2)cc1 (stereo unspecified),95%
8,C=CCC(CC=C)(CNC(=O)C(=O)Nc1ccc(Br)cc1)c1ccc(OC)c(OC)c1,90%
9,COCCCNC(=O)C1CCCN(C(=O)c2cnn(-c3ccc(F)cc3)c2-n2cccc2)C1 (stereo unspecified),128%
10,CC(C)(C)OC(=O)N1CCC(c2c(C(=O)NCCN3CCc4ccccc4C3)cnn2-c2ccc(F)cc2F)CC1,81%
11,Cc1ccc(NC(=O)CSc2nnc(C)n3c2cc2sccc23)c(C)c1,84%
12,Cc1ccc(-c2nc(CS(=O)(=O)CC(=O)N3CCN(c4cccc(C)c4C)CC3)c(C)o2)cc1,129%
13,O=C(NCc1ccccc1Cl)C1CCN(S(=O)(=O)c2ccc3c(c2)CCCN3C(=O)C2CCC2)CC1,80%
14,Cc1ccc(C)c(NC(=O)Cn2c(=O)n(Cc3ccco3)c(=O)c3oc4ccccc4c32)c1,87%
15,CC(C)Oc1ccc(CNC(=O)c2ccccc2NC(=O)c2nsc3ccccc23)cc1,124%
16,COc1cc(C(=O)Nc2nonc2-c2ccc(Cl)cc2)cc(OC)c1OC,94%
17,CCc1cccc(NC(=O)CCn2nc(C)cc2C)c1,77%
18,COc1ccc(N2C(=O)CSC23C(=O)N(Cc2ccc(C)cc2)c2ccccc23)cc1Cl (stereo unspecified),135%
19,COc1ccc(C(=O)CC2(O)C(=O)N(CCc3ccccc3)c3ccc(Br)cc32)cc1OC (stereo unspecified),65%
20,CC(C)(C)OC(=O)N1CCC(c2c(C(=O)NCc3ccco3)cnn2-c2ccccc2)CC1,75%
21,CCN1CCN(c2cc3c(cc2F)c(=O)c(S(=O)(=O)c2cc(C)cc(C)c2)cn3CC)CC1,-3% (active)
22,COc1ccc(Nc2cc(C(=O)NCc3ccccc3OC)c3ccccc3n2)cc1,-6% (active)
23,O=C(Nc1cccc(OCc2cc(=O)n3ccccc3n2)c1)Nc1cccc(C(F)(F)F)c1,-6% (active)
24,CCSc1nnc2n(-c3ccccc3)c(=O)c3c4c(sc3n12)CCCC4,108%

row,Structure (SMILES),survival
1,CC(=O)c1ccc(NS(=O)(=O)c2ccc3[nH]c4c(c3c2)CCCC4)cc1,84%
2,Cc1ccc(Cl)c2sc(N3CCN(C(=O)C4CC4)CC3)nc12,76%
3,Cc1ccc(Cl)cc1N1CCN(c2nc3ccc(C(=O)c4ccccc4)cc3n3cnnc23)CC1,-6% (active)
4,COc1ccc(CCNc2nc(SCc3cccc(F)c3)nc3ccccc23)cc1OC,80%
5,COC(=O)c1cc2oc3ccccc3c2n1Cc1ccc(C)cc1,82%
6,CCCCNC(=O)CCn1c(=O)c2ccccc2n(Cc2cccc(Cl)c2)c1=O,94%
7,CCOc1cc(C)c(C(C)C)cc1S(=O)(=O)n1ccnc1CC,-11% (active)
8,CCc1ccccc1N1CC(c2nc3ccccc3n2CCCCOc2ccccc2OC)CC1=O (stereo unspecified),93%
9,COC(=O)c1sc2cccc(F)c2c1S(=O)(=O)N1CCN(c2cccc(C)c2)C(C)C1 (stereo unspecified),87%
10,Cc1ccc(CCNC(=O)C2CCCN(Cc3nc(-c4cccc(Cl)c4)oc3C)C2)cc1 (stereo unspecified),9% (active)
11,CS(=O)(=O)c1cccc(S(=O)(=O)c2cccc(S(C)(=O)=O)c2)c1,86%
12,Cc1cc(C)cc(NC(=O)CSc2nccn2-c2ccccc2)c1,135%
13,Cc1ccc(-c2nc3ncccc3o2)cc1NC(=O)COc1ccc(C(C)C)cc1,11% (active)
14,CC(=O)c1sc(NC(=O)c2c(-c3ccccc3)c(-c3ccccc3)nn(C)c2=O)nc1C,54%
15,S=c1nc[nH]c2c1[nH]c1ccccc12,98%
16,Cc1nn(S(=O)(=O)c2ccc(F)cc2)c(C)c1S(=O)(=O)N1CCCCC1,71%
17,CCc1cccc(-n2c(C)nc3c(cnn3-c3ccc(Cl)cc3)c2=O)c1,-2% (active)
18,O=C(CCc1cn(Cc2ccccc2F)c2ccccc12)NCc1ccc(Cl)cc1,81%
19,CCOC(=O)c1nc(Nc2ccc(C(C)=O)cc2)c2ccccc2n1,81%
20,Cc1ccc(C)c(NC(=O)CN2C(=O)C(C)(C)c3ccccc32)c1,76%
21,CCc1ccccc1N1CC(c2nc3ccccc3n2CCCOc2ccc(Cl)cc2)CC1=O (stereo unspecified),29%
22,CCCc1noc(-c2ccc(N3CCCCC3)c([N+](=O)[O-])c2)n1,77%
23,CCc1cccc(NC(=O)Cn2nc(-c3ccc(OC)cc3)ccc2=O)c1,59%
24,Cc1ccc(NC(=O)c2cc(S(=O)(=O)N3CCC4(CC3)OCCO4)ccc2F)cc1Cl,87%

row,Structure (SMILES),survival
1,Cc1ccc(NC(=O)Cn2c(=O)n(Cc3ccccc3)c(=O)c3sc4ccccc4c32)cc1,93%
2,COc1ccccc1CCNC(=O)C(C)Sc1nc(-c2ccccc2)cc(C(F)(F)F)n1 (stereo unspecified),53%
3,O=C(O)CN1C(=O)/C(=C\c2ccccc2)SC1=S,102%
4,O=C(NCCc1ccc(Cl)cc1)c1ccc(CS(=O)(=O)Cc2ccccc2F)o1,-3% (active)
5,NC(=O)CC(c1ccccc1)c1ccc2c(c1)OCO2 (stereo unspecified),117%
6,O=C(CCC1CCCC1)N1CCN(C(=O)Cc2ccccc2)CC1,94%
7,COc1cccc(NC(=O)NCc2ccc3c(c2)CCN3C(=O)c2ccccc2)c1,64%
8,CCCn1c(NCc2ccccc2F)nc2ccccc21,89%
9,CCOc1c(CC2C(=O)Nc3ccc(Br)cc32)cccc1OC (stereo unspecified),99%
10,Cc1ccc(C)c(NC(=O)Nc2cccc(-c3cn4cccnc4n3)c2)c1,71%
11,Cc1c(-c2nsc(NC(=O)c3cccc(Cl)c3)n2)nnn1-c1ccccc1C(F)(F)F,-6% (active)
12,O=c1c(S(=O)(=O)c2ccc(Cl)cc2)cn(Cc2ccc(F)cc2)c2ccc(F)cc12,130%
13,O=C(Nc1cccc2cccnc12)c1ccc(-c2cccc(Cl)c2)o1,0% (active)
14,Brc1ccc(-c2nc(N3CCN(c4ccccc4)CC3)c3ccccc3n2)cc1,127%
15,CCC(O)c1cc2c(cc1NC(=O)c1cccc(Br)c1)OCCO2 (stereo unspecified),71%
16,Cc1ccc(C(=O)Nc2ccc3c(c2)N(C)C(=O)c2ccccc2S3)cc1F,72%
17,CCn1cc(/C=C(\NC(=O)c2ccccc2Cl)C(=O)NCCCn2ccnc2)c2ccccc21,121%
18,CCc1ccc(OC(C)C(=O)N2CCC(c3nc4ccccc4o3)CC2)cc1 (stereo unspecified),92%
19,O=C(CCN1CCCCC1)c1ccccc1,92%
20,Cc1ccc(NC(=O)Nc2nnc(N(C)Cc3ccccc3)s2)cc1,101%
21,CCOc1ccc(-c2nc(Cn3c(=O)cc(C)c4c(C)nn(-c5ccc(C)cc5)c43)c(C)o2)cc1,87%
22,COc1ccc(CNC(=O)CSc2nc(-c3ccc(OC)c(OC)c3)cc(C(F)(F)F)n2)cc1,83%
23,Cc1nc2cccnc2n1C1CCN(C(=O)Nc2ccccc2C(F)(F)F)CC1,72%
24,COc1cccc(-c2nnc(SCC(=O)N3c4ccccc4Sc4ccccc43)o2)c1,11% (active)

row,Structure (SMILES),survival
1,CCc1ccccc1NC(=O)Nc1cc(C(=O)NCc2ccc(OC)cc2)ccc1N1CCCC1,128%
2,Cc1ccccc1NC(=O)c1c(NC(=O)c2ccccc2)sc2c1CCC2,137%
3,Cc1ccc(CNC(=O)CCC(=O)N2Cc3ccccc3Oc3ncccc32)cc1,73%
4,Cc1cccc2c1N(Cc1ccccc1OCCC(C)C)C(=O)C2=O,25% (active)
5,CC(C)c1ccc(S(=O)(=O)c2nnn3c2nc(N2CCCC2)c2sccc23)cc1,89%
6,Cc1ccc(NC(=O)Cn2cc(C(=O)C3CCCCC3)c3ccccc32)cc1,87%
7,Cc1cc(N2CCC(C)CC2)nc2ccc(NC(=O)CCC(=O)N3CCN(c4cccc(C(F)(F)F)c4)CC3)cc12,64%
8,CN(C(=O)CSc1nc2ccc(NC(=O)c3ccccc3)cc2s1)c1ccccc1,77%
9,COc1ccc2c(c1)c1c(c(=O)n(-c3ccccc3C)c(=O)n1C)n2C,81%
10,Cc1ccc(C)c(N2CCN(C(=O)CSCc3ccccc3Cl)CC2)c1,82%
11,Cc1ccc(NC(=O)c2ccc(-c3cccc(Cl)c3C)o2)cc1,1% (active)
12,COc1ccc2cc(C(=O)NCc3ccc4c(c3)CCN4C(=O)c3ccc(C)cc3)[nH]c2c1,84%
13,COc1ccc(-n2ccnc(NCc3ccc(C)cc3)c2=O)cc1OC,87%
14,CCOC(=O)c1cnc2nc(NCc3cccc(Br)c3)[nH]n2c1=O,98%
15,CCc1ccc(CNC(=O)C(C)n2ccc3cc(S(=O)(=O)N4CCCCCC4)ccc32)cc1 (stereo unspecified),75%
16,CCc1cccc(NC(=O)c2ccc(NC(=O)N3CCSc4ncccc43)cc2)c1,-3% (active)
17,COc1cccc(-c2nc(-c3ccc(-c4ccccc4)nc3OC)no2)c1,2% (active)
18,O=C(Nc1cccc(Cl)c1)C1CCCN(c2ncnc3c2nc2n3CCCCC2)C1 (stereo unspecified),36%
19,Cc1cc2nc(N(Cc3cccnc3)C(=O)c3ccc(Cl)s3)sc2cc1C,0% (active)
20,COc1ccc(C2C=C(c3ccccc3)Nc3nc(NS(=O)(=O)c4ccccc4)nn32)cc1 (stereo unspecified),29%
21,CCc1ccc(-c2cc(C)no2)cc1S(=O)(=O)Nc1ccc(C)cn1,14% (active)
22,CCc1nccn1S(=O)(=O)c1cc(Br)ccc1Br,69%
23,Cc1ccc(C)c(CSc2c(C(C)C)cnc3c2c(=O)n(C)c(=O)n3C)c1,126%
24,Cc1ccc(S(=O)(=O)c2nc(-c3cccs3)oc2N2CCCCC2)cc1,50%
